{"source": "PubChem BioAssay AID743311", "about": "(Broad Institute, 2014)", "note": "Results with a measured potency or affinity are listed apart. A number with no mark means an inactive call. Active and inactive are the calls of the source. How the calls were made is not given here.", "data": [{"experiment": "HepG2 cell cytotoxicity, dose response, cytotoxicity control, plate reader, dry powder, set 6 (AID 743311)", "conditions": "series mostly up to 26 µM; activity change, negative = cytotoxicity: at the top concentration", "units": {"activity change, negative = cytotoxicity": "%"}, "values": [{"compound": "CSc1nc2ccccc2n1CCOc1ccccc1", "activity change, negative = cytotoxicity": -20.3}, {"compound": "CCc1nc2ccccc2n1CCOc1ccccc1", "activity change, negative = cytotoxicity": 28.5}, {"compound": "Cc1cccc(OCCn2c(=S)[nH]c3c(F)cccc32)c1", "outcome": "inactive"}, {"compound": "COc1ccccc1OCCn1c(=S)[nH]c2ccccc21", "activity change, negative = cytotoxicity": 10.4}, {"compound": "CSc1nc2ccccc2n1CCOc1cc(C)ccc1C(C)C", "activity change, negative = cytotoxicity": 4.69}, {"compound": "COCc1nc2ccccc2n1CCOc1ccc(C(C)(C)C)cc1", "activity change, negative = cytotoxicity": 17}, {"compound": "OCc1nc2ccccc2n1CCOc1ccccc1", "activity change, negative = cytotoxicity": 6.61}, {"compound": "Cc1ccc(OCCn2cnc3ccccc32)c(C(C)C)c1", "activity change, negative = cytotoxicity": -8.61}, {"compound": "CC(C)(C)c1ccc(OCCn2cnc3ccccc32)cc1", "activity change, negative = cytotoxicity": 4.09}, {"compound": "COc1cc(C)ccc1OCCn1cnc2ccccc21", "activity change, negative = cytotoxicity": -1.63}, {"compound": "Clc1ccccc1OCCn1cnc2ccccc21", "activity change, negative = cytotoxicity": 33.7}, {"compound": "COc1ccccc1OCCn1c(SC)nc2ccccc21", "activity change, negative = cytotoxicity": 5.77}, {"compound": "CC(C)c1ccccc1NCCn1c(=S)[nH]c2ccccc21", "activity change, negative = cytotoxicity": -15.4}, {"compound": "Fc1ccc2c(c1)[nH]c(=S)n2CCOc1ccccc1", "outcome": "inactive"}, {"compound": "CC(C)(C)c1ccc(OCCn2c(CO)nc3ccccc32)cc1", "activity change, negative = cytotoxicity": -2.48}, {"compound": "Clc1ccc(OCCn2cnc3ccccc32)c(Cl)c1", "activity change, negative = cytotoxicity": 1.13}, {"compound": "Cc1cc2ncn(CCOc3ccccc3)c2cc1C", "activity change, negative = cytotoxicity": -8.27}, {"compound": "c1ccc2c(c1)ncn2CCOc1ccc2c(c1)CCC2", "activity change, negative = cytotoxicity": -6.54}, {"compound": "CC(C)Oc1cccc(OCCn2cnc3ccccc32)c1", "activity change, negative = cytotoxicity": -12.9}, {"compound": "Cc1cccc(OCCn2c(=S)[nH]c3ccccc32)c1", "activity change, negative = cytotoxicity": 20.7}]}]}
